Test [1] can be described thus: resazurin metabolic signal in HepG2 cells – cell-based, resazurin fluorescence, 24 h, PK04 Diversity Set, profiling panel (AID 1172). Also: test concentration not given here. The settings on record: HepG2 viability, higher = more signal. In general terms: The colour change of resazurin is a common sign of viable cells or microbes.
A short description of test [2]: budding yeast growth changes without added modifier – OD600, strain BY4716, 24 h, basal condition, primary screen (AID 1173). The settings on record: S. cerevisiae BY4716 growth, OD600, 24 h; higher = more signal, called active from +8 up or from −8 down.
Test [3] can be described thus: viability profiling in MM1S myeloma cells – cell-based, resazurin fluorescence, basal, 24 h, PK04 Diversity Set, profiling panel (AID 1174).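 Also: MM1S multiple myeloma cell line; test concentration not given here.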 The following applies: higher = more signal, called active from +8 up or from −8 down.
Test [4] deals with Dihydroorotate dehydrogenase (quinone), mitochondrial (Plasmodium falciparum (isolate 3D7)) (UniProt Q08210). In words: inhibition of P. falciparum DHODH – biochemical, C-terminal His tag, absorbance 600 nm, primary screen (AID 1175).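 Also: recombinant parasite enzyme with a five histidine tag at its C terminus; test concentration not given here.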 The following applies: PfDHODH enzyme, DCIP absorbance 600 nm; higher = more signal, called active from +8 up or from −8 down.
A short description of test [5]: inhibition of PAO1 biofilm formation – strain PAO1, LB-PBS medium, absorbance 600 nm, primary screen (AID 1176). Also: test concentration not given here. The settings on record: P. aeruginosa PAO1 growth/biofilm, A600, 12 h; higher = more signal.
Test [6] is described as follows: growth modulation of vineyard yeast isolate – strain RM11-1a, OD600, basal, 24 h, primary screen (AID 1177).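 Also: cultures grown under basal conditions with no added stressor; test concentration not given here.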 The following applies: S. cerevisiae RM11-1a growth, OD600, 24 h; higher = more signal, called active from +8 up or from −8 down.
Test [7] is described as follows: growth of efflux-deficient E. coli DRC39 – strain DRC39, OD650, 24 h, E. coli filamentation inducers, primary screen (AID 1178).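 Also: growth measured as culture turbidity by optical density at 650 nm; test concentration not given here.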 The following applies: E. coli DRC39 acrAB, higher = more signal, called active from +8 up or from −8 down.
Test [8] in a line: growth of efflux-deficient E. coli DRC39 – strain DRC39, OD650, 48 h, E. coli filamentation inducers, primary screen (AID 1179).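 Also: screen aims at cell division blockers that make cells filament.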 The following applies: E. coli DRC39 delta-acrAB growth, higher = more signal, called active from +8 up or from −8 down.
The nature of test [9]: viability profiling in RPMI8226 myeloma cells – cell-based, resazurin fluorescence, basal, 24 h, PK04 Diversity Set, profiling panel (AID 1180).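 Also: RPMI8826 multiple myeloma cell line at 5000 cells per well; test concentration not given here.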 The settings on record: higher = more signal.
In test [10] the target is E3 ubiquitin-protein ligase XIAP (Homo sapiens) (UniProt P98170). Description: small molecules binding XIAP protein – biophysical, small-molecule microarray, fluorescence 635 nm, primary screen (AID 1181).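 Also: score merges 667 nm emission and signal to noise over triplicate slides.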 The following applies: higher = more signal.

Active and inactive are the calls of the source. Unless noted, no rule for the calls is given here.

Results on twelve compounds are retold here after PubChem BioAssay.

Chain of E3 ubiquitin-protein ligase XIAP (Homo sapiens) (P98170 whole entry, looked up): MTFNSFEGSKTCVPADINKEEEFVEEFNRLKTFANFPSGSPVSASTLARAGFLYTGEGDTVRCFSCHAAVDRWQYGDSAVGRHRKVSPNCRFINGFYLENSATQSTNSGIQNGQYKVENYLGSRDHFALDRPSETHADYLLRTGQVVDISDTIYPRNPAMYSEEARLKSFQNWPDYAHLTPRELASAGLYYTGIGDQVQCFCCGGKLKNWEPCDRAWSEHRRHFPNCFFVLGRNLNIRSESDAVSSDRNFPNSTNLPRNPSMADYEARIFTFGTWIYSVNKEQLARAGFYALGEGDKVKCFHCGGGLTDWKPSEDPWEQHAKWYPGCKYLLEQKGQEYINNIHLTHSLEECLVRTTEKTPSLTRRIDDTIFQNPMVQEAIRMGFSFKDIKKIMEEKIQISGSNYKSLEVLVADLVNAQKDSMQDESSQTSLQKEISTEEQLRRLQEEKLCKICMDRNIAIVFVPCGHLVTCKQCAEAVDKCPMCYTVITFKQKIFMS
Chain of Dihydroorotate dehydrogenase (quinone), mitochondrial (Plasmodium falciparum (isolate 3D7)) (Q08210 whole entry, looked up): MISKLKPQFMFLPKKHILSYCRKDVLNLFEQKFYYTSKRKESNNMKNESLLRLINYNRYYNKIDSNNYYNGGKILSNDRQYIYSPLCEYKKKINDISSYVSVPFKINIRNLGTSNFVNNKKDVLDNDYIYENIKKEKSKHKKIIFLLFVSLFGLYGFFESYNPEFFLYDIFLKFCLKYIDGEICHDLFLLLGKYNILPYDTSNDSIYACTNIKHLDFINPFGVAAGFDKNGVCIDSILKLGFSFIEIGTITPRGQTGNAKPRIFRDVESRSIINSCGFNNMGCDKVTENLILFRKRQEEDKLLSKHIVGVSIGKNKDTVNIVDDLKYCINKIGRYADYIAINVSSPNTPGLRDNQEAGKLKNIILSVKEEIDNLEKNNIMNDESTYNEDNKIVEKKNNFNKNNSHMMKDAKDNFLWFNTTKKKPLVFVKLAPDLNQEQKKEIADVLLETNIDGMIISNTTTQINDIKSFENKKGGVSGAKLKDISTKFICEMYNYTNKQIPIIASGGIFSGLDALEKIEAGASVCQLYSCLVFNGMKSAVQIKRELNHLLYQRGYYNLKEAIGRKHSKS

For `O=C1C[C@@](C(=O)NCC(F)(F)F)(c2ccc([N+](=O)[O-])cc2)[C@@H](c2ccc(CO)cc2I)N1CC12CC3CC(CC(C3)C1)C2`, the z-score was -4.52 in test [1]; -1.42 (inactive) in test [2]; -7.22 (inactive) in [3]; 1.11 (inactive) in test [5]; -0.355 (inactive) in [6]; 0.213 (inactive) in test [7]. Moreover, the z-score in test [8] is 1.29 (inactive); in test [9], -6.47. Moreover, the composite z-score in [4] was -1.13 (inactive); in test [10], -0.0287.

`O=C(O)C1=CC[C@H]2C(=O)N(c3ccccc3)C(=O)[C@@H]12`: the z-score in test [1] is -0.0581; in test [2] it was 1.53 (inactive); in [3], -0.849 (inactive); in test [5], 0.477 (inactive); in test [6] it was 1.6 (inactive); in test [7], -0.897 (inactive). The z-score in test [8] was -0.453 (inactive); in test [9], -1.24. Further, the composite z-score in [4] is 0.609 (inactive); in test [10], 0.997.

For the compound `[N-]=[N+]=Nc1ccccc1C[C@@]1(C(=O)NCC(O)CO)N=C(c2ccc(OCCCO)cc2)O[C@@H]1c1ccccc1N=[N+]=[N-]` (stereo not given in full), the z-score in test [1] is -2.15; in test [2], -1.75 (inactive); in [3], -2.42 (inactive); in test [5], 0.122 (inactive); in test [6], 0.629 (inactive); in test [7], 0.2 (inactive). Further, the z-score in test [8] is -0.456 (inactive); in test [9] it was -2.25. Also, the composite z-score in test [4] is 0.791 (inactive); in test [10], 0.0651.

With `C=C[C@@H](CO)NS(=O)(=O)c1ccc(Br)cc1`, the z-score in test [1] was 1.4; in [2], -2.03 (inactive); in test [3], 1.16 (inactive); in [5], 0.193 (inactive); in test [6], -2.19 (inactive); in test [7], 1.43 (inactive). Moreover, the z-score was 1.16 (inactive) in [8] and 0.867 in test [9]. Also, the figures for the composite z-score in test [4] and in [10] were -1.37 (inactive) and -0.215, respectively.

Turning to `CCOC(=O)C1=CCC(c2cccn2C(=O)OC(C)(C)C)N(S(=O)(=O)c2ccc(C)cc2)C1` (stereo not given), the z-score in test [1] is 0.573; in [2], -0.902 (inactive); in [3], -0.926 (inactive); in [5], -0.144 (inactive); in [6] it was 0.824 (inactive); in [7], -0.484 (inactive). Moreover, the z-score in [8] was 0.605 (inactive); in test [9] it was -0.538. Moreover, the composite z-score in test [4] was 0.068 (inactive); in [10], 0.177.

As to `[N-]=[N+]=NCc1ccccc1C[C@@]1(C(=O)NCCN2CCOCC2)N=C(c2ccc(OCCCO)cc2)O[C@@H]1c1ccccc1`, the z-score in [1] was -0.419; in [2], -2.05 (inactive); in test [3], -0.909 (inactive); in test [5], -0.0025 (inactive); in test [6], -0.411 (inactive); in test [7], 0.594 (inactive). In addition, the z-score in test [8] was -0.959 (inactive); in [9], -1.02. In addition, the composite z-score in test [4] is 0.742 (inactive); in test [10], 0.0297.

With `COc1ccc([Si](C)(C)[C@H]2[C@H](CCO)O[C@@]3(C(=O)N(Cc4ccccc4)c4ccc(NC(=O)[C@H](C)O)cc43)[C@@H]2C)cc1`, the z-score in test [1] is -4.02; in test [2], 0.478 (inactive); in test [3], -7.25 (inactive); in test [5], 1.7 (inactive); in test [6], 4.58 (inactive); in [7], 1.23 (inactive). The z-score in [8] was 0.723 (inactive); in [9], -5.45. The composite z-score in test [4] was 1.18 (inactive); in [10], 0.0153.

In the case of `CC1CC/C=C\[C@H]2OC34C=CCN(C(C)C)C(=O)[C@H]3N(C(C)CO)C(=O)[C@@H]4C2C(=O)O1` (stereo not given in full), the z-score in test [1] was 0.741; in test [2] it was 0.306 (inactive); in test [3], 1.05 (inactive); in test [5], 2.9 (inactive); in test [6], 0.477 (inactive); in [7], 0.355 (inactive). Moreover, the values for the z-score in test [8] and in test [9] were 0.553 (inactive) and 0.832, respectively. The composite z-score in test [4] was -0.0766 (inactive); in [10], 0.0345.

As for `CC[C@H]1C2=C3C(CC[C@H]4C(OCc5ccc(F)cc5C(F)(F)F)OC[C@](C)([C@@H]34)N(C(=O)OC(C)(C)C)C2)C(COC(C)=O)C1COC(C)=O` (stereo not given in full), the z-score was -0.409 in test [1]; 0.249 (inactive) in [2]; -1.04 (inactive) in [3]; 0.523 (inactive) in test [5]; 0.348 (inactive) in test [6]; -1.26 (inactive) in test [7]. Further, the figures for the z-score in test [8] and in [9] were -0.539 (inactive) and -0.866, respectively. The values for the composite z-score in test [4] and in test [10] were -0.804 (inactive) and 0.48, respectively.

With `COC(=O)[C@@]1(Cc2ccc(OC)cc2)[C@H]2c3cc(C(=O)N(C)C)n(Cc4c(CO)[nH]cc(C)c4=O)c3C[C@H]2CN1C(=O)c1ccccc1`, the z-score in test [1] was -0.548; in [2], -0.0117 (inactive); in [3] it was -1.06 (inactive); in test [5], 0.371 (inactive); in [6], -0.463 (inactive); in test [7], -0.897 (inactive). Further, the z-score is -0.542 (inactive) in test [8] and -0.717 in test [9]. For the same compound, the composite z-score in test [4] is -0.501 (inactive); in [10], -0.127.

Turning to `C=CC[C@H](O)c1ccc(O)c(F)c1`, the z-score is -0.632 in [1]; -2.36 (inactive) in test [2]; -0.711 (inactive) in test [3]; 0.131 (inactive) in test [5]; -0.498 (inactive) in test [6]; 0.117 (inactive) in test [7]. For the same compound, the results for the z-score in test [8] and in [9] were 0.0282 (inactive) and -0.0926, respectively. Besides, the results for the composite z-score in test [4] and in test [10] were -0.0056 (inactive) and -0.0088, respectively.

For `CCOC(=O)C[C@H]1[C@H](OC(=O)c2ccccc2-c2ccccc2)[C@@H](NC(=O)CC(C)C)c2cc(OCCCO)ccc2N1C(=O)c1ccccc1`, the z-score was 0.928 in test [1]; -1.04 (inactive) in [2]; 0.351 (inactive) in test [3]; 0.13 (inactive) in [5]; -0.71 (inactive) in test [6]; 1.51 (inactive) in test [7]. The z-score in test [8] was 0.973 (inactive); in test [9], -0.503. Moreover, the values for the composite z-score in [4] and in [10] were -0.6 (inactive) and 0.0412, respectively.
